Experimental findings from publication PMC7819943, “Rice protein-binding microarrays: a tool to detect cis-acting elements near promoter regions in rice” are described below.

Over roughly 39,000 sequences, “fluorescence intensity (a.u.)” has its median near 4,300; the highest 2% begin near 39,000. Shown is part of a subset that was picked to be rich in the highest values.

The target in the assay is T1, OsSMF1 (Oryza sativa, UniProt Q6ZLB0 1-436).
T1 sequence: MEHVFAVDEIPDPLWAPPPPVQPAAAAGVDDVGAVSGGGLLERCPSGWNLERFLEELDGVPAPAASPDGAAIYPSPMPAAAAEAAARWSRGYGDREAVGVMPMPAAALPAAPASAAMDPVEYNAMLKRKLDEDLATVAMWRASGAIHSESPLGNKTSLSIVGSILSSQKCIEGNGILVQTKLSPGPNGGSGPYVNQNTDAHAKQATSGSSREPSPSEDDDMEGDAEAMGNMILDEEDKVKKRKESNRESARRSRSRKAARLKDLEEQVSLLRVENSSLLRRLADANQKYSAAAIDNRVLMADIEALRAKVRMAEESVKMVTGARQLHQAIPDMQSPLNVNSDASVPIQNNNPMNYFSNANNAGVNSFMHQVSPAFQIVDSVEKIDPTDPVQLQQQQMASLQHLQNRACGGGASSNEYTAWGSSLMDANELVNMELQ
Briefly: protein-binding microarray (RPBM); PBS, 2% BSA, 51.3 ng/ul salmon testes DNA, 50 uM zinc acetate, 200 nM TF, 25 C, 1 h; high values mean tight binding. The conditions noted are these: protein: recombinant; tags: N-terminal polyhistidine and DsRed monomer fusion (pET32a); chain copies: 2; label: CyDye5-dUTP incorporated in the synthesized complementary strand; 3' TTTTT single-stranded linker to array surface; dsDNA, one strand shown. In a few lines: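 Binding signal here means per-feature fluorescence intensity in arbitrary units. The values were read on an Axon 4000B scanner after a custom Agilent array, double-stranded by primer extension with Cy5-dUTP, was incubated with 200 nM protein at 25 °C for 1 h in PBS with 2% BSA, salmon testes DNA and 50 µM zinc acetate, then washed. The proteins were transcription factors with an N-terminal polyhistidine tag and DsRed, expressed in E. coli BL21-CodonPlus and purified on Ni–NTA.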
With “AGAGAGAGGGGAGAGGGGTGGAAGGGGAATATGGTAGCTGCGGAGTCACCTAGTGCAG”, the binding signal is 3330 fluorescence intensity (a.u.). Consider “CCTCGTCGCCGCGTCACGGCGTCAGCTCGCCGCTCTAGGGCGGAGTCACCTAGTGCAG”, for which the binding signal is 4820 fluorescence intensity (a.u.). In the case of “GCCTCACAACCCGCATGGACACTGACATCGGCATCATCATCGGAGTCACCTAGTGCAG”, the binding signal was 4260 fluorescence intensity (a.u.). As for “GACAAAGTCACACTGTCACACGTATTACCGGTTACAAACTCGGAGTCACCTAGTGCAG”, the binding signal was 3940 fluorescence intensity (a.u.). As to “GGCAACCGCCCTTAAGGTGTGAGACAGCACGACAACGCCCCGGAGTCACCTAGTGCAG”, the binding signal is 3690 fluorescence intensity (a.u.). Regarding “GTATTGGAGCTCTACAGTTCGGTCTACTCCTCTCTGTTGCCGGAGTCACCTAGTGCAG”, the binding signal was 27500 fluorescence intensity (a.u.). In the case of “AGCACCACGGTCAATGCCACGTATGTGCCACGTCATCCAACGGAGTCACCTAGTGCAG”, the binding signal is 46600 fluorescence intensity (a.u.). As to “ATTGCCACGTAGGCGCCACGTGGCGCCACATCAGCAAAACCGGAGTCACCTAGTGCAG”, the binding signal is 40700 fluorescence intensity (a.u.). In the case of “ACGTCTCCTCCTCCTCCACGTCAAACCACAATCCAACCAACGGAGTCACCTAGTGCAG”, the binding signal is 5400 fluorescence intensity (a.u.). For “CAACACCGCCACGTAGGCGCCACATCAGCAAAACCATCCTCGGAGTCACCTAGTGCAG” the value was 23200 fluorescence intensity (a.u.).

In the case of “GTAGGCGCCACGTGGCGCCACGTCAGCAAAACCGCCTCCTCGGAGTCACCTAGTGCAG”, the binding signal is 24000 fluorescence intensity (a.u.). Turning to “AACCACGTATGCGCCACGTCATCCAAAACCGCCTTCAAAACGGAGTCACCTAGTGCAG”, the binding signal is 14400 fluorescence intensity (a.u.). For “GTCGTGCTAGCTCGATCCATTTCCTACGTGTGCACCAAACCGGAGTCACCTAGTGCAG”, the binding signal is 5810 fluorescence intensity (a.u.). As for “GAAAGGGATGGCTCACTTGAAACGTACTGCTCCCTGCCCCCGGAGTCACCTAGTGCAG”, the binding signal is 3160 fluorescence intensity (a.u.).

As for “AGCCAAAGCATTTGCCATCCGATGAGGGCGTACTATTAAACGGAGTCACCTAGTGCAG”, the binding signal was 28000 fluorescence intensity (a.u.). With “CCAAGGTAAGATGAAGCAGCAGCATTTGCATTAAACTATCCGGAGTCACCTAGTGCAG” the figure was 60100 fluorescence intensity (a.u.); with “GATTAAAACCAAAACTCATGATGGAAGTGGATGCATTTGCCGGAGTCACCTAGTGCAG”, 25500 fluorescence intensity (a.u.); with “TTGATAATTACTCTTACGTCCCTCACCCTATGCTCCTGTGCGGAGTCACCTAGTGCAG”, 3440 fluorescence intensity (a.u.). As to “TACTTTATATAGATGTTCAAACATTCGATATGACATGCTGCGGAGTCACCTAGTGCAG”, the binding signal is 45300 fluorescence intensity (a.u.). Take “AATACTTTATGCAGGTGTTCAAATGTTCGATGTGACAGGGCGGAGTCACCTAGTGCAG”: the binding signal was 3150 fluorescence intensity (a.u.). On to “TATTTTATATTAGTGTTCAAACGTTCGATGTGACATGTGTCGGAGTCACCTAGTGCAG”, for which the binding signal was 3930 fluorescence intensity (a.u.). In the case of “ATTGCAACCGGAGAGCCTGACCAAAGAAATTCAGATCCTTCGGAGTCACCTAGTGCAG”, the binding signal was 3200 fluorescence intensity (a.u.). Regarding “GAAGTGCCACGTAAGCACCACATCAATGCCACGTCAGATGCGGAGTCACCTAGTGCAG”, the binding signal was 38800 fluorescence intensity (a.u.). For “GTTAAATTGCCACGTAAGCACCACGTCATACCACGTCAGACGGAGTCACCTAGTGCAG” the value was 51500 fluorescence intensity (a.u.); for “CGGATCGAATTGCCACGTAAGCGGCACGTCAGTGCCATGTCGGAGTCACCTAGTGCAG”, 20000 fluorescence intensity (a.u.); for “GAATTGCCACGTAAGCACCACGTCAGTGCCATGTCAGATGCGGAGTCACCTAGTGCAG”, 52400 fluorescence intensity (a.u.).

In the case of “TTATTTTAGTGCCACGTAAGCGACACGTCGATGCCACATGCGGAGTCACCTAGTGCAG”, the binding signal was 23000 fluorescence intensity (a.u.). Take “TCAAATTGTCACATAAGCGTCATGTCAATGCCACGTCAGACGGAGTCACCTAGTGCAG”: the binding signal was 27200 fluorescence intensity (a.u.). With “TTTTCATTTTAGTGCCACGTAAGCACCACATCGATGCCACCGGAGTCACCTAGTGCAG” the figure was 41200 fluorescence intensity (a.u.); with “TTAATTGAAATGCCACCTAAGCACCACGTCAGCACACAGACGGAGTCACCTAGTGCAG”, 18700 fluorescence intensity (a.u.); with “ATGCATCTAAGCATATTAGCTATATACCACATCATTTTCACGGAGTCACCTAGTGCAG”, 4780 fluorescence intensity (a.u.).

As to “AACCATAATGTTTGTGACACATTAAGGGCCTGTTCACTTTCGGAGTCACCTAGTGCAG”, the binding signal is 3660 fluorescence intensity (a.u.). For the sequence “TCTCCTCTCGCTCTCGCCATCTCGCCGCCGGCCTCCTCCACGGAGTCACCTAGTGCAG”, the binding signal was 3240 fluorescence intensity (a.u.). “TGTTAGTTTTGCATGCACAGAGATGATTAGGCAGTAGCAACGGAGTCACCTAGTGCAG”: the binding signal was 3940 fluorescence intensity (a.u.).

With “GTCAGTGTGGCCACGTCAGCATCCTCTCTTTTCCTCTCTTCGGAGTCACCTAGTGCAG”, the binding signal was 40800 fluorescence intensity (a.u.). Regarding “AATTGGACAATTCATCATAAATTTTGCATGAATGATGACACGGAGTCACCTAGTGCAG”, the binding signal was 3750 fluorescence intensity (a.u.). Regarding “CCTTTCCCTCTCCACTCTCCACCATCCTCTGCAGCTGACTCGGAGTCACCTAGTGCAG”, the binding signal was 3330 fluorescence intensity (a.u.). In the case of “CAAGCCAAGTCTGAAGAAGAAGAACTAGTCATCGCTTGCCCGGAGTCACCTAGTGCAG”, the binding signal is 3820 fluorescence intensity (a.u.).

As for “TTAATAATAGCCATGTGCGTCATTAGACGGTAGTACGATCCGGAGTCACCTAGTGCAG”, the binding signal was 5910 fluorescence intensity (a.u.).

On to “ATATGAGATATTTCATATGCTGTTTATTGCTGCTGCCAGACGGAGTCACCTAGTGCAG”, for which the binding signal was 6080 fluorescence intensity (a.u.). Take “TGGAGGAAGTCAGTAGGATCCCACGTGTCATACTCACACCCGGAGTCACCTAGTGCAG”: the binding signal was 22200 fluorescence intensity (a.u.). Regarding “ATGAACATATTTCAATCGTTCAGTACCTTCAAGCCACAGGCGGAGTCACCTAGTGCAG”, the binding signal was 39800 fluorescence intensity (a.u.).
